Reference: PubChem BioAssay (EPA / NIEHS)
Active and inactive are the calls of the source. Rule for the calls: active = hit-call score of the fitted dose curve at least 0.9, where 1 is the maximum; inactive = score below 0.9.

Tests used:
[1] = target: Transcription factor E2F1 (Homo sapiens) (UniProt Q01094); experiment: ATG_E2F_CIS: Attagene CIS-FACTORIAL HepG2 Assay for human E2F Transcription Factor 1 (AID 2282935); conditions: HepG2 Attagene cis-reporter, E2F reporter RNA transcripts; actives raise or lower the signal
Procedure, shortened: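 First, HepG2 cells were transfected with reporter transcription units. Next, they were dosed for 24 h. Then RNA was isolated, converted to cDNA, PCR-amplified, FAM-labeled, HpaI-digested and analyzed by capillary electrophoresis.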

[2] = ATG_M_61_CIS: Attagene CIS-FACTORIAL HepG2 Assay for M61 Transcription Factor (Internal Marker) (AID 2282937); conditions: HepG2 Attagene CIS-FACTORIAL M61 internal marker reporter; actives raise or lower the signal
Procedure, shortened: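 Readout: fluorescent reporter mRNA fragments resolved by capillary electrophoresis after RT-PCR. Transiently transfected human HepG2 cells carried MRTU constructs reporting endogenous TF activity; 24 h chemical exposure; gain or loss of signal fitted relative to DMSO.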

[3] = ATG_EGR_CIS: Attagene CIS-FACTORIAL HepG2 Assay for human Early Growth Response 1 (EGR1) (AID 2282938); conditions: HepG2 Attagene CIS-FACTORIAL EGR reporter mRNA; actives raise or lower the signal
Procedure, shortened: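 Read-out: fluorescent reporter-mRNA fragments resolved by capillary electrophoresis after RT-PCR, 24 h post-dose in transiently transfected HepG2. Endogenous transcription-factor activity reported via cis-element-regulated reporter units; gain or loss fitted relative to DMSO.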

[4] = ATG_M_19_CIS: Attagene CIS-FACTORIAL HepG2 Assay for M19 Transcription Factor (Internal Marker) (AID 2282939); conditions: HepG2 Attagene CIS-FACTORIAL M19 internal marker reporter; actives raise or lower the signal
Procedure, shortened: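 Transfect HepG2 with MRTU reporter library → dose chemical, 24 h → isolate total RNA, reverse-transcribe with oligo(dT) → PCR, 6-FAM label, HpaI cut (2 h, 37 C) → capillary electrophoresis. Bidirectional fit vs DMSO.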

[5] = ATG_ERE_CIS: Attagene CIS-FACTORIAL HepG2 Assay for Estrogen Response Element (ERE) (AID 2282940); conditions: HepG2 ERE cis-reporter, Attagene RNA transcript; actives raise or lower the signal
Procedure, shortened: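 Transient MRTU transfection of human HepG2; cis-element promoters; 24 h dosing; total RNA → RT (oligo dT) → PCR → 6-FAM primer extension → HpaI digest → CE fluorescence. Bidirectional fit, DMSO baseline.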

[6] = ATG_Ets_CIS: Attagene CIS-FACTORIAL HepG2 Assay for human Erythroblast Transformation Specific (ETS) (AID 2282941); conditions: HepG2 ETS cis-reporter transcription, actives raise or lower the signal
Procedure, shortened: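 Cis-regulated reporter mRNA induction in HepG2 (transient transfection), 24 h exposure, RT-PCR plus capillary electrophoresis detection; DMSO serves as negative control and baseline.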

[7] = target: Hepatocyte nuclear factor 3-beta (Homo sapiens) (UniProt Q9Y261); experiment: ATG_FoxA2_CIS: Attagene CIS-FACTORIAL HepG2 Assay for human Forkhead box A2 (FOXA2) (AID 2282942); conditions: HepG2 cis-reporter transcription factor activity, 24 h; actives raise or lower the signal
Procedure, shortened: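 Readout: fluorescent reporter transcripts resolved by capillary electrophoresis after RT-PCR. Transiently transfected HepG2, 24 h compound exposure, endogenous TF activity at cis promoter elements. Gain or loss of signal fitted relative to DMSO.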

[8] = ATG_FoxO_CIS: Attagene CIS-FACTORIAL HepG2 Assay for human Forkhead box O (FoxO) (AID 2282943); conditions: HepG2 Attagene cis-reporter, FoxO element, mRNA; actives raise or lower the signal
Procedure, shortened: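 Values reflect reporter mRNA induction or loss in HepG2 cells 24 h post-dosing, fitted bidirectionally with DMSO as negative control and baseline. Detection used RT-PCR and fluorescence capillary electrophoresis.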

[9] = ATG_GATA_CIS: Attagene CIS-FACTORIAL HepG2 Assay for human GATA Binding Protein (AID 2282944); conditions: HepG2 GATA cis-element reporter, Attagene multiplex mRNA; actives raise or lower the signal
Procedure, shortened: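 Transient MRTU transfection, HepG2, 24 h compound exposure. Total RNA → oligo(dT) RT → PCR → 6-FAM primer extension → HpaI cut → CE. Bidirectional fit vs DMSO.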

Measured: AC50

Chain of Transcription factor E2F1 (Homo sapiens) (Q01094 whole entry, looked up): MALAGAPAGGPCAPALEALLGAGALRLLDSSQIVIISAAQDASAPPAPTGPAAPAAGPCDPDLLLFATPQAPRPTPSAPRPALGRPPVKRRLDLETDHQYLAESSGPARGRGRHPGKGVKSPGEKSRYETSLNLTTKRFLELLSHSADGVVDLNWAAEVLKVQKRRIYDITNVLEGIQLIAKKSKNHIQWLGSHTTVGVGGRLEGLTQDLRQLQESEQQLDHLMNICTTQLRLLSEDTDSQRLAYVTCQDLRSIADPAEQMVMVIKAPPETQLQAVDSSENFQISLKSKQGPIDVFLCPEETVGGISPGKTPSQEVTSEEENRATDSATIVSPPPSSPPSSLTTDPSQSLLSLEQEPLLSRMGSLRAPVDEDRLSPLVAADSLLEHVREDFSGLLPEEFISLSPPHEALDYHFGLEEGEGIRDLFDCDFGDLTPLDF
Chain of Hepatocyte nuclear factor 3-beta (Homo sapiens) (Q9Y261 whole entry, looked up): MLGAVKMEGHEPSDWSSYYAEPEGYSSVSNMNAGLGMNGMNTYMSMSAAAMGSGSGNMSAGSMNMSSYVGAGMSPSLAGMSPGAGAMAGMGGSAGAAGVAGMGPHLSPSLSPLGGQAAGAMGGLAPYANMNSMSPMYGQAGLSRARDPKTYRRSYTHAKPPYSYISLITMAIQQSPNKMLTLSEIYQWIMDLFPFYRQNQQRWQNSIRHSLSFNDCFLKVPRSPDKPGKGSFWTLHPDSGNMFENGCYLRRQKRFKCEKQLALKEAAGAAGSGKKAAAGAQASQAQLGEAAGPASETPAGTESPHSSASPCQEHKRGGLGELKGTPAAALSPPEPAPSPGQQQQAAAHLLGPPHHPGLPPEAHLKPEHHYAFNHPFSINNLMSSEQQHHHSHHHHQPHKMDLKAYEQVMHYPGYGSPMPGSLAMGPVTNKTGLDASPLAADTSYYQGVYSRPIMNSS

O=C(O)C(F)(F)C(F)(F)C(=O)O
inactive: [1] | [2] | [3] | [4] | [5] | [6] | [7] | [8] | [9]

O=NN1CCCC1
inactive: [1] | [2] | [3] | [4] | [5] | [6] | [7] | [8] | [9]

O=[N+]([O-])c1ccc(Cl)c(Cl)c1
inactive: [1] | [2] | [3] | [4] | [5] | [6] | [7] | [8]

CCN(CC)C1CCCCC1
inactive: [1] | [2] | [3] | [4] | [5] | [6] | [7] | [8]

c1ccc2c(c1)Nc1ccccc1S2
inactive: [1] | [2] | [3] | [4] | [6] | [7] | [8]
active: [5] 16.2 µM

CCOC(=O)c1ccccc1N
inactive: [1] | [2] | [3] | [4] | [5] | [6] | [7] | [8] | [9]

Nc1ccc2ccccc2c1
inactive: [1] | [2] | [3] | [4] | [5] | [7] | [8]

Cc1ccc2c(c1N)C(=O)c1ccccc1C2=O
inactive: [1] | [2] | [3] | [4] | [7] | [8] | [9]
active: [5] 5.24 µM

Cc1ccc(O)cc1C
inactive: [1] | [2] | [3] | [4] | [7] | [8]
active: [5] 160 µM

CNC(=O)Oc1ccc(N(C)C)c(C)c1
inactive: [1] | [2] | [3] | [4] | [5] | [7] | [8]

CO/N=C(/C(=O)OC)c1ccccc1COc1ccccc1C
active: [3] 43 µM | [5] 42.9 µM
inactive: [1] | [2] | [4] | [6] | [7] | [8] | [9]

CCCCN(CCCC)SN(C)C(=O)Oc1cccc2c1OC(C)(C)C2
inactive: [1] | [2] | [3] | [4] | [6] | [7] | [8]
active: [5] 14.7 µM

[N-]=[N+]=[N-]
inactive: [1] | [2] | [3] | [4] | [5] | [7] | [8] | [9]

CCCCOCCOP(=O)(OCCOCCCC)OCCOCCCC
inactive: [1] | [2] | [3] | [4] | [5] | [7] | [8]

Nc1ccc(Cl)cc1
inactive: [1] | [2] | [3] | [4] | [5] | [6] | [7] | [8] | [9]

N#Cc1cc([N+](=O)[O-])ccc1N
inactive: [1] | [2] | [3] | [4] | [5] | [6] | [7] | [8] | [9]

CCOP(=S)(Oc1ccc([N+](=O)[O-])cc1)c1ccccc1 (stereo not given)
active: [5] 3.35 µM
inactive: [1] | [2] | [3] | [4] | [7] | [8] | [9]

Cc1ccc(N)cc1N
inactive: [1] | [2] | [3] | [4] | [5] | [6] | [7] | [8] | [9]

CC(O)C#N (stereo not given)
inactive: [1] | [2] | [3] | [4] | [5] | [6] | [7] | [8]

CCOP(=S)(S)OCC
inactive: [1] | [2] | [3] | [4] | [5] | [6] | [7] | [8] | [9]

CCOP(=S)(OCC)SCSc1ccc(Cl)cc1
active: [5] 4.21 µM
inactive: [1] | [2] | [3] | [4] | [6] | [7] | [8] | [9]

CCCCN(CC)C(=O)SCCC
inactive: [1] | [2] | [3] | [4] | [5] | [7] | [8]

O=C(O)C(F)(F)OC(F)(F)C(F)(F)OC(F)(F)C(=O)O
inactive: [1] | [2] | [3] | [4] | [5] | [7] | [8]

NNC(N)=S
inactive: [1] | [2] | [3] | [4] | [5] | [6] | [7] | [8] | [9]

ClC(Cl)c1ccccc1
inactive: [1] | [2] | [3] | [4] | [5] | [6] | [7] | [8]

Cc1c([N+](=O)[O-])cc2c(c1[N+](=O)[O-])C(C)(C)CC2(C)C
inactive: [1] | [2] | [3] | [4] | [5] | [6] | [7] | [8] | [9]

O=P(Oc1ccccc1)(Oc1ccccc1)Oc1ccccc1
inactive: [1] | [2] | [4] | [7] | [8] | [9]
active: [3] 33.4 µM | [5] 9.81 µM

N#Cc1c(-c2ccc(Cl)cc2)[nH]c(C(F)(F)F)c1Br
inactive: [1] | [2] | [3] | [4] | [5] | [7] | [8] | [9]
active: [6] 19.8 µM

FC(F)(F)c1ccc(Cl)cc1
inactive: [1] | [2] | [3] | [4] | [5] | [6] | [7] | [8]

OCC(F)(F)OC(F)(F)C(F)(F)OC(F)(F)C(F)(F)OC(F)(F)CO
active: [5] 0.506 µM
inactive: [1] | [2] | [3] | [4] | [7] | [8]
